Data taken from PubChem BioAssay AID1159580 (chemical genetic matrix, 2015).
Values joined by “and” are separate entries in the source; they are usually repeats but may differ in a detail not shown here. Equal values may be shown once. Out of some 5,500 compounds screened, about 2,000 (36%) were called active. Roughly 18% stayed inconclusive and do not appear here. Rule as the data show it: active = normalized growth mostly below about 0.91 (no sharp cut-off); inconclusive = no clear call, values can overlap the other calls; inactive = mostly above about 0.92. Some of the results follow.

Assay: chemical genetic growth profiling, strain panel (AID 1159580);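 also: tested at 20 µM; growth read once vehicle control cultures reached saturation at 30 °C; 1 = growth at the plate median or of vehicle wells; lower values mean less growth of the strain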
Conditions: S. cerevisiae deletion strains, growth OD

Measured: normalized growth

CC(C[N+](C)(C)C)OC(N)=O (centres undefined)
inactive: locus YAL013W, strain DEP1, active compounds read low 0.991 | locus YAL021C, strain ccr4, active compounds read low 1.05 | locus YAL026C, strain drs2, active compounds read low 1.03 | locus YAL030W, strain snc1, active compounds read low 1.02 | locus YAL040C, strain CLN3, active compounds read low 1 | locus YBL061C, strain skt5, active compounds read low 1.03 | locus YBR009C, strain hhf1, active compounds read low 1.01 | locus YBR021W, strain FUR4, active compounds read low 1.01 | locus YBR023C, strain chs3, active compounds read low 1.03 | locus YBR171W, strain sec66, active compounds read low 1.05 | locus YBR229C, strain ROT2, active compounds read low 0.994 | locus YBR231C, strain swc5, active compounds read low 1.01 | locus YBR279W, strain paf1, active compounds read low 1.03 | locus YCL011C, strain gbp2, active compounds read low 1.01 | locus YCL016C, strain dcc1, active compounds read low 1.03 | locus YCL029C, strain bik1, active compounds read low 0.988 | locus YCL061C, strain MRC1 (second series), active compounds read low 1 | locus YCL061C, strain MRC1, active compounds read low 1.01 | locus YCL069W, strain vba3, active compounds read low 1.03 | locus YCR088W, strain abp1, active compounds read low 1.03 | locus YDL005C, strain med2, active compounds read low 1.01 | locus YDL035C, strain GPR1, active compounds read low 1.04 | locus YDL040C, strain nat1, active compounds read low 1.02 | locus YDL074C, strain BRE1, active compounds read low 0.947 | locus YDL101C, strain DUN1, active compounds read low 0.976 | locus YDL185W, strain tfp1, active compounds read low 0.981 | locus YDL192W, strain arf1, active compounds read low 0.983 | locus YDR001C, strain nth1, active compounds read low 1.03 | locus YDR069C, strain doa4, active compounds read low 1.01 | locus YDR101C, strain arx1, active compounds read low 0.991 | locus YDR137W, strain rgp1, active compounds read low 1.04 | locus YDR150W, strain NUM1, active compounds read low 1.01 | locus YDR159W, strain sac3, active compounds read low 0.982 | locus YDR162C, strain NBP2, active compounds read low 1.02 | locus YDR195W, strain ref2 1 | locus YDR297W, strain sur2, active compounds read low 1.02 | locus YDR318W, strain mcm21, active compounds read low 0.985 | locus YDR334W, strain swr1, active compounds read low 1.03 | locus YDR335W, strain msn5, active compounds read low 1.03 | locus YDR363W, strain ESC2, active compounds read low 0.974 | locus YDR388W, active compounds read low 0.992 | locus YDR392W, strain spt3, active compounds read low 0.962 | locus YDR502C, strain sam2, active compounds read low 0.991 | locus YEL003W, strain gim4, active compounds read low 1.01 | locus YEL037C, strain rad23, active compounds read low 1.04 | locus YEL061C, strain CIN8 (second series), active compounds read low 1.03 | locus YEL061C, strain CIN8, active compounds read low 0.995 | locus YER002W, strain NOP16, active compounds read low 1.02 | locus YER015W, strain faa2, active compounds read low 1.02 | locus YER016W, strain bim1, active compounds read low 1.02 | locus YER110C, active compounds read low 0.972 | locus YER111C, strain swi4, active compounds read low 1.04 | locus YER155C, strain BEM2 (second series), active compounds read low 0.998 | locus YER155C, strain BEM2, active compounds read low 0.986 | locus YER167W, strain BCK2, active compounds read low 1.01 | locus YFR010W, strain ubp6, active compounds read low 1.02 | locus YGL078C, strain dbp3, active compounds read low 0.982 | locus YGL086W, strain mad1, active compounds read low 0.984 | locus YGL167C, strain pmr1, active compounds read low 1.04 | locus YGL173C, strain kem1, active compounds read low 1.01 | locus YGL227W, strain vid30, active compounds read low 1.02 | locus YGL240W, strain doc1, active compounds read low 1.01 | locus YGL248W, strain PDE1, active compounds read low 0.987 | locus YGL253W, strain hxk2, active compounds read low 1.02 | locus YGR078C, strain PAC10, active compounds read low 0.986 and 0.968 | locus YGR135W, strain pre9, active compounds read low 0.987 | locus YGR229C, strain SMI1, active compounds read low 1.03 | locus YGR252W, strain gcn5, active compounds read low 1.04 | locus YHR013C, strain ard1, active compounds read low 1.03 | locus YHR027C, strain rpn1, active compounds read low 1.03 | locus YHR030C, strain SLT2, active compounds read low 0.991 and 0.986 | locus YHR079C, strain IRE1 (second series), active compounds read low 0.975 | locus YHR079C, strain IRE1, active compounds read low 0.976 | locus YHR094C, strain hxt1, active compounds read low 0.982 | locus YHR129C, strain ARP1, active compounds read low 0.988 | locus YHR142W, strain chs7, active compounds read low 1.04 | locus YHR200W, strain rpn10, active compounds read low 0.987 | locus YIL066C, strain RNR3, active compounds read low 1.01 | locus YIL073C, strain SPO22, active compounds read low 1.04 | locus YIL125W, strain kgd1, active compounds read low 0.979 | locus YIR030C, strain dcg1, active compounds read low 0.976 | locus YJL092W, strain hpr5, active compounds read low 1.02 | locus YJL095W, strain BCK1 (second series), active compounds read low 1.05 | locus YJL095W, strain BCK1, active compounds read low 0.985 and 0.982 | locus YJL115W, strain asf1, active compounds read low 1.04 | locus YJL129C, strain trk1, active compounds read low 1.04 | locus YJL134W, strain LCB3, active compounds read low 0.989 | locus YJL154C, strain vps35, active compounds read low 1.03 | locus YJL164C, strain tpk1, active compounds read low 1.03 | locus YJL166W, strain qcr8, active compounds read low 1.01 | locus YJL168C, strain set2, active compounds read low 0.981 | locus YJL187C, strain SWE1 (second series), active compounds read low 0.987 | locus YJL187C, strain SWE1, active compounds read low 1.03 | locus YJR043C, strain POL32, active compounds read low 1.05
